Screening data deposited in PubChem by several laboratories.
An excerpt weighted towards active compounds, which were near 3.9% of everything screened.
DUSP3 inh – VHR1 phosphatase inhibitors, primary screen, biochemical, absorbance, uHTS; Dual specificity protein phosphatase 3 (Homo sapiens), P51452; recombinant VHR phosphatase, pNPP absorbance; inhibition, % at 13.3 µM; hit rate 0.52% among 290,000; in the data active means inhibition above about 50%
Target sequence (P51452 whole entry, looked up): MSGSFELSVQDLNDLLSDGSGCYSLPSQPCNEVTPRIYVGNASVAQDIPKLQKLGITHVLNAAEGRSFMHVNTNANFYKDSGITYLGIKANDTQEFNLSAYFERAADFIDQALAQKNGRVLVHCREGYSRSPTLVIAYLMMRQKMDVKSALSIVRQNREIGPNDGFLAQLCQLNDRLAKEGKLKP
Bead autofluor – flagged as autofluorescent in microsphere protease counterscreen; compound autofluorescence counterscreen, microsphere flow cytometry; active compounds read high; fluorescence intensity (test concentration not listed); hit rate 3.1% among 360,000; AID 624483; in the data active means fluorescence intensity above about 16000; inconclusive means no clear call, values can overlap the other calls
BoNT F protease – BoNT/F light chain protease inhibitors, primary screen, biochemical, flow cytometry, MLPCN library; Multiplex microsphere protease cleavage assay; inhibition, % at 10 µM; hit rate 0.22% among 360,000; AID 588497, 2011; in the data active means inhibition above about 35%, passing the limit was not always enough; inconclusive means no clear call, values can overlap the other calls; further: plate controls were buffer without enzyme for full effect and enzyme alone for no effect
Anthrax LF inh2 – Bacillus anthracis LF protease inhibitors, primary screen, biochemical, multiplex microsphere, MLPCN library; Lethal factor (Bacillus anthracis), P15917; multiplex microsphere protease cleavage assay; inhibition, % at 10 µM; hit rate 0.12% among 360,000; AID 588501, 2011; further: plate controls were buffer without enzyme for full effect and enzyme alone for no effect
SARS 3CLpro inh – SARS-CoV 3CLpro protease inhibitors, primary screen, biochemical, quenched FRET; Replicase polyprotein 1ab (Severe acute respiratory syndrome coronavirus), P0C6X7; recombinant SARS-CoV 3CLpro, quenched FRET peptide cleavage; inhibition, % at 6 µM; hit rate 0.14% among 290,000; in the data active means inhibition above about 12%
BoNT-A LC inh2 – BoNT/A light chain protease inhibitors, primary screen, biochemical, flow cytometry, MLPCN library | Botulinum neurotoxin type A light chain protease (Clostridium botulinum A str. ATCC 3502) | multiplex microsphere protease substrate cleavage | inhibition, % at 10 µM | hit rate 0.17% among 360,000 | AID 588499, 2011; further: plate controls were buffer without enzyme for full effect and enzyme alone for no effect
Numbers without * were called inactive; ? = inconclusive; nt = no result given. Unless noted, no stated cut-off is given here; in the data, active means inhibition above about 30%; inconclusive means no clear call, values can overlap the other calls; inactive means below that.

SMILES | DUSP3 inh | Bead autofluor | BoNT F protease | Anthrax LF inh2 | SARS 3CLpro inh | BoNT-A LC inh2
O=C(NCc1ccc2c(c1)OCO2)c1ccc(CSCc2ccc(Cl)cc2)o1 | -2 | 2468 | -8 | 0 | -1 | -1
COC(=O)CSc1nnc2n1C(C)(C)Cc1ccccc1-2 | 6 | 16446* | 3 | 0 | 0 | -1
O=C(Oc1c(Cl)cc(Cl)c2ccccc12)N1CCCCC1 | 20 | 2243 | -4 | -2 | 0 | 0
Cc1ccc(-c2cn(S(=O)(=O)c3ccc(C)cc3)nc2N)cc1 | 24 | 24762* | -5 | 0 | 1 | -2
CC1=CC(C)(C)N(C(=O)c2ccccc2)c2ccccc21 | -1 | 23091* | 4 | 1 | 1 | 2
Cc1cc(C(=O)NCc2ccco2)cs1 | -13 | 9797 | -4 | -1 | 2 | 0
Cc1cc(C)nc(NS(=O)(=O)c2ccc(NC(=O)Cc3ccc(F)cc3)cc2)n1 | 54* | 3790 | -6 | -7 | 0 | -2
Cc1cnc(C(=O)OCc2ccc(COC(=O)c3cnc(C)cn3)cc2)cn1 | 17 | 4722 | -6 | -1 | -2 | 0
NC(=O)COc1cccc2cccnc12 | 29 | 16622* | 12 | -11 | 1 | 15
COC(=O)CSc1nnc2n(C3CCCCC3)c(=O)c3c4c(sc3n12)CCCC4 | 4 | 8015 | 0 | 1 | 3 | 0
CC(C)NC(=O)NC(=O)COC(=O)Cc1ccsc1 | 5 | 3194 | -5 | -2 | -3 | -1
O=C(O)C1C2C=CC(O2)C1C(=O)Nc1ccc(S(=O)(=O)Nc2ccccc2)cc1 (configuration not stated) | -13 | 21995* | 2 | 0 | 4 | 4
O=C(c1cnn2c(C(F)(F)F)cc(-c3ccc(Br)cc3)nc12)N1CCOCC1 | -1 | 2901 | -1 | -2 | 4 | 0
Cc1c(Br)ccc(NC(=O)CCN2C(=O)C3C4CCC(C4)C3C2=O)c1C (configuration not stated) | -8 | 23010* | -1 | -5 | 1 | ?
Cc1ncsc1C(=O)Nc1nc2c(s1)CCCC2 | -12 | 9942 | -2 | -2 | -2 | -1
O=C(CNC(=O)c1ccc2c(c1)OCCO2)N=Nc1c(O)[nH]c2ccccc12 | 6 | 5838 | 3 | 0 | -3 | -1
O=P(Nc1ccccc1)(Nc1ccccc1)Oc1cccc(Cl)c1 | 34 | 17171* | 18 | -18 | 2 | ?
CCNc1nc(NCC)nc(Nn2cnnc2)n1 | 2 | 20282* | 0 | 1 | 3 | 0
CCCCc1nc2cc(C(=O)NCc3cc(C)n(C)n3)ccc2o1 | 2 | 4257 | 1 | 1 | -3 | 1
O=C(Nc1ccnn1C1CCN(Cc2cccc(OCCO)c2)CC1)c1cccc(F)c1 | 10 | 5734 | -3 | 1 | 4 | 1
O=C(COc1ccc(-c2ccccc2)cc1)N1CCN(S(=O)(=O)Cc2ccccc2)CC1 | 12 | 16462* | 1 | -4 | 2 | 0
CN(Cc1ccccc1)C(=O)CC(=O)N(C)Cc1ccccc1 | -12 | 3631 | -33 | -6 | 3 | 0
COCCN(C(=O)c1cc(CN2C(=O)c3ccccc3C2=O)ccc1OC)c1c(N)n(CC(C)C)c(=O)[nH]c1=O | nt | 3704 | 11 | 8 | nt | 0
O=C(COc1ccc2ccccc2c1)N1c2ccccc2Sc2ccccc21 | -7 | 22677* | -6 | 1 | -3 | -7
CCN1CCCC1CN=Cc1c(O)n(-c2ccccc2)c(=O)c2ccccc12 (configuration not stated) | 6 | 27436* | 4 | 4 | 0 | ?
SMILES | DUSP3 inh | Bead autofluor | BoNT F protease | Anthrax LF inh2 | SARS 3CLpro inh | BoNT-A LC inh2
CC(C)OC(=O)CSc1nnc(-c2ccc(Cl)cc2)n1N | 15 | 21439* | -7 | 2 | 2 | -5
COc1ccc2nc(SCC(=O)Nc3ccccc3C#N)[nH]c2c1 | 15 | 2371 | 6 | -3 | -1 | 0
COc1ccc(Nc2cc(Nc3cc(OC)c(OC)c(OC)c3)ncn2)cc1 | -1 | 3526 | -30 | -25 | -1 | 0
COc1cccc(CN2CCC2(C)C(=O)Nc2cccc(Oc3ccccc3)c2)c1F (configuration not stated) | nt | 2858 | 0 | -1 | nt | 0
Cc1ccc(NC(=O)N2CCC(=O)N2)cc1 | 13 | 23674* | -5 | -8 | 2 | -3
CCCCCc1c(C)nc(N2CCc3ccccc3C2)[nH]c1=O | 13 | 10025 | 0 | 0 | 3 | 0
CC(=O)Nc1ccc(NC(=O)COc2cccc3ccccc23)cc1 | nt | 3810 | -4 | -2 | nt | 0
CCSC1=N/C(=C\c2ccc(C(=O)O)cc2)C(=O)S1 | 15 | 4789 | 18 | -5 | 0 | 1
Cc1cc(C)c(NC(=O)CNC(=O)COC(=O)CN2C(=O)NC3(CCCC3)C2=O)c(C)c1 | nt | ? | ? | 2 | nt | 3
CC(C)CNS(=O)(=O)c1ccc(S(=O)(=O)N2CCCN(Cc3ccccc3)C2)cc1 | 3 | 21949* | -6 | 0 | -3 | -5
Cc1cc(Nc2ccc(F)cc2)nc(N)n1 | 28 | 23182* | -3 | 1 | -4 | 0
CN(C)c1ccc(/C=C(/NC(=O)c2ccccc2Cl)C(=O)NCCN2CCOCC2)cc1 | -25 | 4266 | -2 | 0 | 6 | 1
CC1=C(C(=O)Nc2ccccc2)C(c2cccc([N+](=O)[O-])c2)Nc2nc3ccccc3n21 (configuration not stated) | -16 | 23880* | -3 | -2 | -5 | -3
Cc1nc2c(C(=O)NCCc3ccccc3)c[nH]n2c(=O)c1Cl | -2 | 21299* | 5 | -8 | 3 | 4
O=C(NCc1ccccc1Cl)c1ccc2c(c1)OCO2 | -3 | 6016 | -4 | -1 | -1 | 3
CC1CCN(c2cc(N3CCN(C(=O)c4ccc(F)c(F)c4)CC3)c([N+](=O)[O-])cc2F)CC1 | 1 | 2564 | -6 | 0 | 0 | 0
CCc1cc(OCCCSc2nc(C)cc(=O)[nH]2)ccc1Cl | -17 | 24555* | -3 | 0 | 2 | ?
COc1cccc(C(=O)Oc2c(CN3CCOCC3)cc(Cl)c3cccnc23)c1 | 15 | 22802* | -1 | -2 | 4 | 1
c1ccc(C[n+]2csc3ccccc32)cc1 | 37 | 7813 | -9 | -9 | 0 | -1
O=C(CCc1nc(-c2ccccc2)no1)NCCc1ccccc1 | 9 | 22301* | 2 | -10 | 0 | 3
